From PubChem
In the library only some 4% were active in any assay of this set; here they are far more common.
TROY NFkB inh = inhibitors of TROY-dependent NF-kB signaling. Q293 LMP1-TROYcd NF-kB luciferase reporter, 4 h. inhibition, % at 10 µM. 360,000 tested, 0.98% active;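 active = compounds whose plate-normalised and pattern-corrected inhibition of the luciferase reporter signal at the single screening dose is 50% or more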
CF NFkB block = inhibitors of cystic fibrosis induced NF-kB | KKLEB NF-kB-GFP reporter, PAF-induced, GFP fluorescence overnight | inhibition, % at 5 µM | 360,000 tested, 0.86% active;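 active = at least 50% inhibition at 5 µM, scaled per plate between neutral and stimulator controls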;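 also: PAF is a Pseudomonas aeruginosa culture filtrate used as stimulus; plate controls were PAF-stimulated DMSO wells for no effect and unstimulated DMSO wells for full effect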
KKLEB tox = reduces viability of KKLEB cystic fibrosis airway cells; KKLEB CF airway cells viability, ATPlite luminescence, overnight; active compounds read low; cells stimulated with P. aeruginosa culture filtrate; activity change (cytotoxicity), % at 5 µM; AID 602141; 360,000 tested, 0.36% active;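 active = corrected activity change at or below -50% at 5 µM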
HIF-2a block = inhibitors of HIF-2a; 360,000 tested, 0.72% active; 786-0 RCC cells HIF-2a reporter, luciferase luminescence, overnight; AID 624352; inhibition, % at 18.8 µM;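 active = inhibition of the luminescence signal of 40% or more relative to plate controls, in a single-dose primary screen at 18.75 µM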
TWEAK Fn14 block = TWEAK-Fn14 signaling inhibition. TWEAK-stimulated Fn14 reporter cells, luciferase luminescence, 8 h. inhibition, % at 10 µM. 360,000 tested, 2% active. AID 1159606; in the data active = inhibition above about 50%
Peg3 prom inh = inhibitors of Peg3 promoter; HeLa PEG-Prom luciferase reporter, luminescence, overnight; inhibition, % at 20 µM; 360,000 tested, 1.7% active;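 active = inhibition of at least 50% at 20 µM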
* = called active by the depositor; x = no result shown.

SMILES	TROY NFkB inh	CF NFkB block	KKLEB tox	HIF-2a block	TWEAK Fn14 block	Peg3 prom inh
CCc1ccc(-c2cc(C(=O)Nn3cnnc3)c3ccccc3n2)cc1	-2	-1	-32	11	59*	37
CC1CCN(C(=O)COC(=O)CSc2ccc(C(N)=O)cc2[N+](=O)[O-])CC1	-15	-10	-4	5	10	18
Cc1ccc(N2CCN(C(=O)C3CCCN(c4ncnc5c4nc4n5CCCCC4)C3)CC2)c(C)c1 (centres undefined)	60*	27	-8	9	45	23
Cc1ccc(C(=O)C[n+]2cccc3ccccc32)cc1	50*	-4	-2	-21	32	-154
CC(C)(C)OC(=O)NCCCCCNC(=O)c1[nH]cnc1C(=O)Nc1cc(Br)ccc1F	22	6	-5	-9	76*	10
COc1ccccc1Cc1c(-c2ccc(OC)c(OC)c2)nc2c(Cl)cc(C(F)(F)F)cn12	-49	x	x	-224	-23	x
CC(C)C(C(=O)NC1CCCC1)N1CCN(c2ncccc2C#N)CC1 (centres undefined)	x	x	x	12	x	x
O=C1C2CC=CCC2C(=O)N1Cc1ccccc1 (centres undefined)	-6	2	0	14	0	5
Cc1c(C(=O)N2CCCC2)c(S(=O)(=O)Nc2cccc(Br)c2)c(C)n1C	-12	22	1	14	6	29
Cc1ccc(NC(=O)CSc2nc3ccccc3c(=O)n2CCCN2CCCCC2)cc1C	-24	16	-16	35	-65	55*
CCOC(=O)c1cnc2c(c(C)nn2-c2ccc(C)cc2)c1Cl	-37	23	-3	6	41	101*
CCOc1ccc(C(C(=O)NCC2CCCO2)N(C(=O)c2snc(C(N)=O)c2N)c2ccccc2F)cc1 (centres undefined)	15	6	-10	13	57*	23
Cc1c[n+](CC(=O)c2ccccc2)cs1	5	-20	4	4	90*	-5
CCc1cc(C(=O)N2CCN(S(=O)(=O)c3cc(C)ccc3C)CC2)sc1C	-22	15	-8	18	-18	11
Cc1c(C(=O)N2CCN(Cc3ccc4c(c3)OCO4)CC2)sc2ncnc(N3CCN(c4ccccc4)CC3)c12	53*	-24	9	-3	87*	58*
COCCCn1cnnc1SC(C)C(=O)Nc1ccc(S(=O)(=O)N2CCOCC2)cc1 (centres undefined)	-9	20	7	6	-20	3
NC(Cc1ccccc1)c1csc(Nc2ccc(C(=O)c3ccccc3)cc2)n1 (centres undefined)	20	8	-19	4	-2	66*
O=C(Nc1ccc([N+](=O)[O-])cc1)C1CC1(c1ccccc1)c1ccccc1 (centres undefined)	70*	4	-7	15	32	-16
CC1(C)Cc2ccccc2C(/C(=N/O)C(N)=O)=N1	10	16	3	-1	0	10
COc1ccccc1Nc1c2ccccc2nc2ccccc12	19	-40	-26	17	-61	88*
O=C(C=Cc1cccnc1)c1ccccc1	2	-10	6	-25	50	79*
O=C(CNS(=O)(=O)Cc1ccccc1)NNc1ccccc1	56*	-17	10	8	3	-4
Cc1nc(SCC(=O)Nc2ccc3[nH]c(=O)[nH]c3c2)nc(C)c1C	-1	-16	-22	-3	6	-6
O=C(c1ccc([N+](=O)[O-])cc1)N1CCN(C2=NS(=O)(=O)c3ccccc32)CC1	12	3	11	0	17	-2
COC(=O)c1ccccc1-c1ccc(/C=N/NC(=O)c2cc3ccccc3o2)o1	7	-11	15	4	20	25
SMILES	TROY NFkB inh	CF NFkB block	KKLEB tox	HIF-2a block	TWEAK Fn14 block	Peg3 prom inh
COc1ccc(C2/C(=C(/O)c3ccc4c(c3)CC(C)O4)C(=O)C(=O)N2CCCn2ccnc2)cc1OC (centres undefined)	4	-4	2	12	-2	0
CC1=C(/C=C/C(=O)O)C(C)(C)CCC1	4	8	-16	4	-1	10
CN1N=C(C(C)(C)C)CSC1=Nc1ccc(F)cc1	-10	9	-14	7	66*	2
O=C(COC(=O)c1ccc(F)c([N+](=O)[O-])c1)NC(=O)NCc1ccccc1	-7	21	-1	33	23	97*
Cc1cc2ncc(-c3ncc(C(F)(F)F)cc3Cl)cn2n1	44	3	6	-30	84*	-3
CCN(CC)C(=O)[C@H]1CC(CC(=O)NCc2cccc(C(F)(F)F)c2)C(=O)N2CCc3c([nH]c4ccc(OC)cc34)[C@]12C (some centres undefined)	9	-1	0	4	19	6
CC(NC(=O)c1ccco1)c1nc(-c2ccc(C(C)(C)C)cc2)no1 (centres undefined)	20	-19	4	-59	57*	-49
O=S(=O)(c1ccc(Br)cc1Cl)N1CCN(CCO)CC1	0	-12	7	10	5	3
O=C(CCN1N=C(c2ccccc2)CCC1=O)NCC1COc2ccccc2O1 (centres undefined)	12	-4	4	14	75*	16
O=C(C(Br)=Cc1ccccc1)c1ccccc1	-2	94*	-43	86*	93*	108*
O=C(CN1C(=O)c2ccccc2S1(=O)=O)c1ccc(F)c(F)c1	72*	-14	8	-10	91*	0
O=C(NCCS(=O)(=O)N1CCN(c2cccc(Cl)c2)CC1)c1ccco1	-24	-2	-2	13	13	9
S=c1[nH]cnc2scc(-c3ccc(Cl)cc3)c12	68*	-2	11	23	26	22
Cc1sc2nc3ccc(NCc4ccco4)nn3c(=O)c2c1C	3	28	-7	-25	91*	-17
CCCCN(C(=O)CSc1nnc(-c2ccccc2)o1)c1c(N)n(CCC)c(=O)[nH]c1=O	-19	12	-24	0	-5	-9
CCc1ccc(-c2csc(NC(=O)c3cccnc3)n2)cc1	21	-33	12	-56	61*	-89
COc1ccc(CC(=O)Nc2ccc(-c3noc(-c4cc(OC)c(OC)c(OC)c4)n3)cc2)cc1	-15	-6	-5	3	-30	12
O=C(CN1C(=O)c2ccccc2S1(=O)=O)NC1CCCC1	-33	10	-11	-20	1	2
CC(C)N1CCc2c(sc(NC(=O)c3ccco3)c2C(N)=O)C1	13	-19	13	-34	24	-29
Cc1cc([N+](=O)[O-])nn1Cc1ccc(C(=O)N/N=C/c2ccc(O)cc2O)cc1	14	24	-18	-2	-12	56*
CC1CC(C)CN(S(=O)(=O)c2ccc3c(c2)CC(C)N3C(=O)C2CC2)C1 (centres undefined)	0	8	11	18	-18	21
